# Source: PubChem
# Shown are actives, neighbours in structure and some others; about 19% of the full set was active somewhere.
# TDP1 inh – blocks human tyrosyl-DNA phosphodiesterase 1; Q9NUW8; AID 485290; 350,000 tested, 0.28% active; Potency, µM (highest dose often 130 µM), without a hit: at the top dose activity change, negative = inhibition, actives largely listed as inhibitors; recombinant TDP1, AlphaScreen DNA substrate cleavage; further: potency means the concentration at half of the fitted maximal effect; on the % scale 0 is the no-effect control and ±100 the full control effect; nearly all actives have a fitted effect of over 40% in size
# Target sequence (Q9NUW8 whole entry, looked up): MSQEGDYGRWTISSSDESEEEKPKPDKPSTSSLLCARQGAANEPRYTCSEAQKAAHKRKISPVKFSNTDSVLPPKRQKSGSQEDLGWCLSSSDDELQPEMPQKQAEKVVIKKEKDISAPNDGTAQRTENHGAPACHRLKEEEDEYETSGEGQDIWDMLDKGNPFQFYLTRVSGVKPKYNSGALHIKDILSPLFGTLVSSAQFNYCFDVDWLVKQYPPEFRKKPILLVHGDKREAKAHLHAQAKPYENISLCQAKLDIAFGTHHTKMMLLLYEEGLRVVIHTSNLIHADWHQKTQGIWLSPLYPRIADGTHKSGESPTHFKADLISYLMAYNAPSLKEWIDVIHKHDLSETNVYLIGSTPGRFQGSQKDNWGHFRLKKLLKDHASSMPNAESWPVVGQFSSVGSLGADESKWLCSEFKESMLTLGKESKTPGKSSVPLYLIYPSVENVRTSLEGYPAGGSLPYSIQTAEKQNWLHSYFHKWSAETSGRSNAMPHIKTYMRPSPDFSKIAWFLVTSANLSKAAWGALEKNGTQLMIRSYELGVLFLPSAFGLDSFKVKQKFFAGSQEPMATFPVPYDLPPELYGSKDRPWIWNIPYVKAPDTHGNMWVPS
#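 Signal: AlphaScreen proximity between streptavidin donor and anti-FITC acceptor beads on intact substrate. Reaction: Tdp1 1 nM, substrate 15 nM final, 5 min RT after 15 min compound preincubation.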
# TDP1 cell CPT – growth inhibition of DT40 Tdp1-/-;hTDP1 cells with camptothecin (screen for TDP1 inhibitors). chicken DT40 Tdp1-/-;hTDP1 cells + 20 nM CPT, ATP luminescence, 48 h. Potency, µM (titrated, usually from 46.2 µM), without a hit: at the highest dose activity change, negative = growth inhibition, most hits filed as inhibitors. 420,000 tested, 12% active. AID 686979; further: potency means the concentration at half of the fitted maximal effect; on the % scale 0 is the no-effect control and ±100 the full control effect; nearly all actives have a fitted effect of over 55% in size
#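 Cell growth measured by CellTiter-Glo luminescence after a minimum 48 h, 37 C compound exposure with 20 nM CPT in Tdp1-knockout DT40 cells stably expressing hTDP1, seeded 400/well; qHTS titration format.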
# TDP1 cell noCPT – qHTS for Inhibitors of human tyrosyl-DNA phosphodiesterase 1 (TDP1): qHTS in cells in absence of CPT. 420,000 tested, 15% active. DT40 Tdp1-/- hTDP1 cells, no CPT, ATP luminescence, 48 h. Potency, µM (series often up to 46.2 µM), inactives show at the top dose activity change, negative = growth inhibition, actives largely listed as inhibitors; further: potency means the concentration at half of the fitted maximal effect; on the % scale 0 is the no-effect control and ±100 the full control effect; nearly all actives have a fitted effect of over 55% in size
#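 Luminescent ATP content (CellTiter-Glo) served as the growth readout. Knockout chicken DT40 cells expressing human TDP1 were exposed to compounds without camptothecin for a minimum 48 hr at 37 °C.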
# HepG2 tox – HepG2 cytotoxicity, counter-screen for TGF-b inhibitors. Potency, µM (highest dose often 46.1 µM), for inactives: at the top dose activity change, negative = cytotoxicity, usual class: cytotoxic. HepG2 CAGA-GFP viability, ATP luminescence, 18 h. 410,000 tested, 0.76% active; further: potency means the concentration at half of the fitted maximal effect
#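 HepG2 CAGA-GFP cells (1000/well, DMEM with 1% FBS) received compound, then TGF-beta at 500 pg/mL final, and were incubated 18 hours at 37 degrees C. Viability was read by CellTiter-Glo luminescence. Media-only wells were set as complete cell-killing and DMSO as no toxicity.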
# TGFb inhibitor – blocks TGF-b signaling | HepG2 CAGA-GFP TGF-b/SMAD3 reporter, GFP fluorescence, 18 h; TGF-beta stimulated, 500 pg/mL final | Potency, µM (series often up to 46.1 µM), without a hit: top-dose activity, negative = inhibition, most hits filed as inhibitors | 410,000 tested, 1.2% active | AID 588855; further: potency means the concentration at half of the fitted maximal effect; on the % scale 0 is the no-effect control and ±100 the full control effect; nearly all actives have a fitted effect of over 65% in size
#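 HEPG2 CAGA-GFP reporter cells (1000/well, DMEM with 1% FBS) received compounds, then recombinant TGF-beta at 500 pg/mL final for 18 hours at 37 degrees C. Per-cell GFP summed per well was normalised to unstimulated and stimulated DMSO controls before curve fitting.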
# IL1B secr inh – blocks inflammasome-driven IL-1 beta release; THP-1 LPS/ATP IL-1B secretion, AlphaLISA, 16 h; stronger effect = lower value; activity change, % at 57.5 µM; 360,000 tested, 4.7% active; AID 743279; in the data active means activity change below about -50%; inconclusive means mostly about -30% to -49%; further: on the % scale 0 is the no-effect control and ±100 the full control effect
#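 THP-1 cells pretreated 1 hr with compounds (up to 57.5 uM final), then stimulated with LPS (250 ng/mL final) plus ATP (1.25 mM final); secreted IL-1B measured by AlphaLISA after 16 hr, decreased signal indicating inhibition.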
# The depositor's hits bear a star; ? = inconclusive; / = not tested or not shown; [ ] = dose if it differs, or a comment. Unless noted, the call rests on the fitted dose curve; in most records, active means well fitted curve in the direction sought with a large enough effect; inconclusive means small, poorly fitted or top-dose-only effect, or another doubt; inactive means no such curve, though single readings can be large; an effect the other way counts as inactive or inconclusive.
SMILES,TDP1 inh,TDP1 cell CPT,TDP1 cell noCPT,HepG2 tox,TGFb inhibitor,IL1B secr inh
Cc1ccc2c(c1C)NC(=O)C21N2CCCC2C(C(=O)c2ccc3ccccc3c2)C12C(=O)Nc1ccccc12 (centres undefined),-2%,23µM*,12µM*,-39%,16µM*,?
O=C1c2ccccc2C(=O)N1CC1CCCO1 (centres undefined),-8%,-4%,-11%,3.5µM*,11%,-18
CCCc1cc(=O)[nH]c(-n2[nH]c3c(c2=O)CCCC3)n1,5%,16µM*,21µM*,-31%,28%,34
COc1ccc(/C=N/NS(=O)(=O)c2ccccc2)cc1OC,/,21µM*,23µM*,-12%,-24%,7
CC(=O)Nc1nc2c(s1)CCc1ccccc1-2,5%,26%,1%,1%,-5%,7
CCc1c(C(=O)Nc2ccncc2)csc1C,1%,?,21µM*,2%,-14%,13
CC(=O)c1cccc(-c2ccnc3c2CC(C(=O)NCc2ccc(N4CCN(C)CC4)cc2)O3)c1 (centres undefined),/,-40%,?,-7%,7%,-12
O=C(NC1CCN(C(=O)Nc2ccccc2Cl)CC1)c1ccco1,0%,-6%,-7%,-2%,-3%,15
COCCN(C(=O)CCl)C(C(=O)NC1CCCCC1)c1ccccc1C (centres undefined),5%,2.9µM*,2.1µM*,-76%,?,-101*
Cc1noc(C)c1C(=O)N1CCC2(CCN(Cc3cc(C(F)(F)F)cc(C(F)(F)F)c3)CC2)CC1,/,?,23µM*,/,/,/
Cc1cc2oc(=O)ccc2cc1[N+](=O)[O-],/,-2%,-7%,9%,9%,18
COc1ccc(Cl)cc1-n1c(/C=C/c2cccc3ccccc23)nc2ccccc2c1=O,5%,?,?,-34%,?,/
CC(=O)c1cccc(NC(=O)Cc2ccc(NC(=O)N3CCCCc4ccccc43)cc2)c1,7%,?,16µM*,-13%,-25%,/
COC(=O)c1ccccc1NC(=O)c1oc2ccc3c(c2c1C)C(=O)CC(C)(C)O3,8%,0%,-6%,-5%,3%,/
Cc1ccccc1N=Nc1c(C)[nH]n(-c2ccccc2)c1=O,5%,9%,-22%,-3%,12%,19
Cc1ccc(-c2ccc(/C=N/NC(=O)Cc3nnc(N)s3)o2)cc1Cl,/,?,-29%,18%,4%,0
O=C(Nc1cc(F)cc(F)c1)c1ccc(NCCc2ccccc2)c([N+](=O)[O-])c1,-1%,6%,0%,-26%,10%,1
Cc1cccc(NC(=O)C(=O)NCC(c2cccnc2)N2CCc3ccccc3C2)c1C (centres undefined),-1%,16µM*,16µM*,-19%,-39%,/
CCCCc1cc(=O)oc2cc(OCc3cc(OC)c(OC)c(OC)c3)c(Cl)cc12,3%,?,15µM*,-15%,13%,18
Nn1c(COc2cccc(Cl)c2)nc2ccccc2c1=O,4%,4%,-12%,5%,12%,-10
CCC(=O)N1CCc2cc(CNC(=O)C(CC)c3ccccc3)ccc21 (centres undefined),7%,-18%,-21%,-13%,1%,/
Nc1nc2n(n1)C(c1ccc(Cl)cc1)CC(c1ccc(F)cc1)N2 (centres undefined),5%,?,?,-82%,?,?
CCCCN1C[C@H](CSC)[C@@H](CC(=O)Nc2ccc(Br)cc2)C1=O,/,?,23µM*,-35%,-14%,-11
FC(F)(F)c1ccc(-c2cccc3c2C2CC3CCN2Cc2ccc3c(c2)OCO3)cc1 (centres undefined),/,?,16µM*,-23%,-18%,8
COc1ccc(C(=O)OC(C)C(=O)Nc2cc(C(F)(F)F)ccc2Cl)c(OC)c1OC (centres undefined),-3%,5.8µM*,16µM*,-11%,?,4
SMILES,TDP1 inh,TDP1 cell CPT,TDP1 cell noCPT,HepG2 tox,TGFb inhibitor,IL1B secr inh
O=C(CSc1nc(C2CC2)nc2ccccc12)N1c2ccccc2Sc2ccc(C(F)(F)F)cc21,3%,8.2µM*,23µM*,-16%,-3%,?
C[C@@H]1CCCCO[C@H](CN(C)Cc2ccc(C(=O)O)cc2)[C@@H](C)CN([C@H](C)CO)C(=O)c2cc(NC(=O)CCC(F)(F)F)ccc2O1,/,-12%,-28%,0%,2%,34
Cc1ccc(C(=O)OCc2cc(=O)n3nc(-c4cccs4)sc3n2)cc1,1%,-10%,-22%,1%,-2%,/
Cc1ccc(C)c(CC(=O)N2CCCC(c3cc(C(=O)NCc4cccnc4)no3)C2)c1 (centres undefined),/,?,15µM*,-11%,4%,3
Cc1cc(=O)n2c(C(=O)Nc3ccc(F)c(Cl)c3)c(C(=O)Nc3cccc(C)c3C)sc2n1,7%,?,?,4%,5%,/
CC1=CC(C)(C)Nc2ccc(OC(=O)CN3C(=O)CCC3=O)cc21,7%,2.9µM*,2.8µM*,16µM*,-20%,-101*
COc1cc(CNC(=O)c2cc(C(=O)NCc3cc(OC)cc(OC)c3)n(C)n2)cc(OC)c1,-1%,?,?,-18%,-9%,0
Cc1[nH]n(-c2ncc(-c3ccccc3)s2)c(=O)c1C(c1ccc(Br)cc1)C(C#N)C#N (centres undefined),6%,?,?,11%,?,-64*
